From PubChem
TIM10 inh = growth inhibitors of TIM10 yeast strain; S. cerevisiae TIM10 strain growth, BacTiter-Glo luminescence, 24 h; inhibition, % at 10 µM; 330,000 compounds, 1.4% hits; AID 463195;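 active = inhibition of 40% or more at the single tested concentration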;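 note: wild-type TIM10 isogenic control strain grown at permissive 25 °C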
PfHsp90 set2 = growth inhibition of yeast expressing Plasmodium Hsp90; S. cerevisiae expressing PfHsp90, BacTiter-Glo ATP, 48 h; yeast lacking PDR1 and PDR3 efflux regulators; inhibition, % at 9.4 µM; 310,000 compounds, 0.32% hits;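 active = every replicate shows inhibition above about 80%, whatever the replicate mean, limit read from the data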;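 note: 0% = DMSO neutral controls and 100% = 20 µM radicicol positive controls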
Beta2AR agonist = human beta-2 adrenergic receptor agonism by FAP | P07550 | AID 504454 | response, % (test concentration not listed) | Am2.2-beta2AR cells, FAP receptor internalization, flow cytometry | 340,000 compounds, 0.43% hits;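 active = response above a set limit, near 3 SD of response in nonfluorescent compounds, cut at about 42% in these data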
Target sequence (P07550 whole entry, looked up): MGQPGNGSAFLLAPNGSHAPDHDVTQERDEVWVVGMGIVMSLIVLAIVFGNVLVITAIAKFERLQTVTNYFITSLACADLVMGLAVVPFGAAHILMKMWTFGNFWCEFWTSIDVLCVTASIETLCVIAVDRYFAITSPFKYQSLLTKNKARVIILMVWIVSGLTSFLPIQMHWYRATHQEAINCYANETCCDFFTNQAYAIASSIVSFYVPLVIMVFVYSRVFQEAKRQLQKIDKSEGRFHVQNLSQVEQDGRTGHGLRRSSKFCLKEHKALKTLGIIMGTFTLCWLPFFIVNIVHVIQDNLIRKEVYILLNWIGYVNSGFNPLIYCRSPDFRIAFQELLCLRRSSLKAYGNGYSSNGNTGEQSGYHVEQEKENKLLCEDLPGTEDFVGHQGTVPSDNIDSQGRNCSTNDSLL
tim23-1 inh = growth inhibitors of tim23-1 mutant yeast; S. cerevisiae tim23-1 growth, BacTiter-Glo luminescence, 24 h; inhibition, % at 20 µM; 330,000 compounds, 1.3% hits; AID 463212;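 active = growth inhibition of the mutant yeast at or above 50%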;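 note: temperature-sensitive mutant grown at 25 °C; plate controls were DMSO-treated mutant yeast for no effect and medium wells lacking yeast for full effect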
tim10-1 inh = tim10-1 yeast growth inhibition. S. cerevisiae tim10-1 ts strain growth, BacTiter-Glo, 24 h. inhibition, % at 20 µM. 330,000 compounds, 2.2% hits. AID 463190;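 active = inhibition of at least 40%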;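 note: mutant grown at 25 °C; 0% = DMSO wells with yeast and 100% = wells holding no yeast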
tim10-1 confirm = tim10-1 yeast growth inhibition, confirmed; AID 463213; shares compounds with tim10-1 inh; inhibition, % at 20 µM; S. cerevisiae tim10-1 ts strain growth, BacTiter-Glo, 24 h; 7,400 compounds, 56% hits;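 active = inhibition of yeast growth at or above a set limit in either of two repeat tests at 20 µM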;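 note: tim10-1 mutant grown at permissive 25 °C to find synthetic lethal compounds; 0% = DMSO yeast wells and 100% = medium wells without yeast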
* = called active by the depositor; / = no result shown. Compounds with a hit are over-represented: about 3.8% of the library has one in this group of screens.

SMILES	TIM10 inh	PfHsp90 set2	Beta2AR agonist	tim23-1 inh	tim10-1 inh	tim10-1 confirm
N=C(N)c1ccc(/C=C/c2ccc(C(=N)N)cc2O)cc1	-22	-9	-3	38	56*	70*
CCc1ccccc1NC(=O)CCc1c(C)nn(-c2ccc(N3CCOCC3)nn2)c1C	12	-62	-14	10	62*	-9
O=C(c1cc2cc(Cl)ccc2[nH]1)N1CCN(Cc2ccc3c(c2)OCO3)CC1	25	8	11	37	49*	-27
O=C(Cc1ccc2c(c1)OCCO2)Nc1cc(C(F)(F)F)ccc1N1CCOCC1	14	-13	1	42	41*	28
Cc1n[nH]c(C)c1CCc1nc2c3ccccc3nc(SCC(=O)Nc3ccccc3F)n2n1	10	-26	5	9	18	/
CC(C)NC(=O)c1onc(CSc2ccc(F)cc2)c1C(=O)NC(C)C	7	8	-4	21	11	/
Cc1cc(Cl)c2oc(C(=O)N(C)C3CCOC3)c(C)c2c1 (stereo not given)	-10	2	-2	40	41*	-10
Cn1c(N)c(C(=O)COC(=O)/C=C/c2ccc(Cl)cc2Cl)c(=O)n(C)c1=O	-16	/	/	1	5	/
CCOC(=O)c1ccc(NC(=O)c2cn(-c3ccccc3)nc2-c2ccncc2)cc1	11	12	12	-10	11	/
CCCCN1CC(COCc2ccccc2)Oc2cccc(OCCN3C(=O)[C@@H]4[C@H](C3=O)C3C=C[C@H]4C3)c2S1(=O)=O (stereo not given in full)	/	-3	18	/	/	/
S=C(NCC1CCCCC1)Nc1cccnc1	16	18	-3	31	53*	43*
O=C(OCC(=O)N(C1CCCCC1)C1CCCCC1)c1cnccn1	35	-23	1	-5	19	/
CC1(C)SC(=S)N(/N=C/c2ccccc2O)C1N(O)C(=O)Nc1ccccc1 (stereo not given)	-2	-9	11	21	-4	/
Cc1ccc(C2CC2/C(=N/O)c2ccc(F)cc2)cc1 (stereo not given)	-2	-9	-10	17	8	/
CC(=C/c1ccc(C(C)C)cc1)/C=N/NC(=O)CSc1ccccn1	29	-2	-13	-1	47*	20
COC(=O)c1ccc(N2CCN(S(=O)(=O)c3ccccc3)CC2)c([N+](=O)[O-])c1	3	-14	4	30	42*	15
N#CC(C#N)=C1NC2(CCCCC2)Cc2ccccc21	24	-24	0	12	20	/
S=c1[nH]nc(C2CCCCC2)n1/N=C/C(Cl)=C\c1ccccc1	34	-57	-8	45	34	/
CCC(=O)Nc1nnc(S(=O)(=O)N2CCc3ccccc32)s1	1	-13	-3	7	49*	6
CC1=Nc2cc(C(=O)N3CCCCC3)ccc2Sc2ccc(C)cc21	10	20	0	32	45*	0
CCN(CC)CCC=C(c1cccs1)c1cccs1	/	/	12	/	/	/
Cn1c(C(=O)O)c(S(=O)(=O)c2ccc(Cl)cc2)c2ccccc21	3	17	4	1	12	/
CN(C)CCN(C(=O)/C=C/c1cccs1)c1nc2ccc(F)cc2s1	29	-19	-3	30	44*	35*
Cn1nnc(NC(=S)NC(=O)c2cccc3c(Br)cccc23)n1	18	-16	-3	26	51*	-12
O=C(c1cccc(S(=O)(=O)N2CCOCC2)c1)N1CCCC(C(F)(F)F)C1 (stereo not given)	-3	5	-7	15	4	/
SMILES	TIM10 inh	PfHsp90 set2	Beta2AR agonist	tim23-1 inh	tim10-1 inh	tim10-1 confirm
Cc1ccc(-c2csc(N(CCO)CCCn3c(C(F)(F)F)nc4ccccc43)n2)cc1	-11	-25	-6	-5	44*	15
Cc1c(C(=O)/C=C/c2cccs2)oc2ccc(F)cc12	30	-24	/	31	45*	38*
CCCC(O)(c1ccccc1)C(CN1CCOCC1)c1ccccc1 (stereo not given)	17	-3	-3	33	41*	19
CCCCCCSc1ccc([C@@H]2[C@@H]3C(=O)N(C)C(=O)[C@@H]3[C@]3(C(=O)OC)CCCCN23)cc1	4	6	18	21	2	/
Cc1cccc(NC(=S)N2CCCCCC2)c1C	5	9	-2	9	5	/
Cc1cccc(CSC(Nc2ccc(F)cc2)=C(C#N)C#N)c1	24	-1	10	25	44*	28
O=C(Nc1ccccn1)c1ccc(Cl)c(S(=O)(=O)N2CCc3ccccc32)c1	1	14	1	39	22	/
